# Data as given in PubChem BioAssay AID1159580 (chemical genetic matrix, 2015).
# The campaign covered roughly 5,500 compounds. About 2,000 (36%) were called active. Another 18% or so got no clear call; they are omitted. The list shows a part of the results. Values without a mark were called inactive. No stated cut-off is given here; in the data, active means normalized growth mostly below about 0.91 (no sharp cut-off); inconclusive means no clear call, values can overlap the other calls; inactive means mostly above about 0.92.
# Test: chemical genetic growth profiling, strain panel (AID 1159580);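 further: tested at 20 µM; growth read once vehicle control cultures reached saturation at 30 °C; 1 = growth at the plate median or of vehicle wells; lower values mean less growth of the strain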
# Conditions: S. cerevisiae deletion strains, growth OD
smiles,measurement,setting,value
CC(=O)OCC(=O)[C@H]1CCC2C3CC=C4C[C@@H](O)CC[C@]4(C)C3CC[C@@]21C (some centres undefined),normalized growth,"locus YAL021C, strain ccr4, hits give low values",1.04
same,normalized growth,"locus YAL026C, strain drs2, hits give low values",0.971
same,normalized growth,"locus YAL030W, strain snc1, hits give low values",0.993
same,normalized growth,"locus YBL061C, strain skt5, hits give low values",0.969
same,normalized growth,"locus YBR009C, strain hhf1, hits give low values",0.819 (active)
same,normalized growth,"locus YBR023C, strain chs3, hits give low values",0.97
same,normalized growth,"locus YBR171W, strain sec66, hits give low values",1
same,normalized growth,"locus YBR231C, strain swc5, hits give low values",0.894 (active)
same,normalized growth,"locus YBR279W, strain paf1, hits give low values",0.998
same,normalized growth,"locus YCL011C, strain gbp2, hits give low values",0.858 (active)
same,normalized growth,"locus YCL016C, strain dcc1, hits give low values",0.983
same,normalized growth,"locus YCL061C, strain MRC1, hits give low values",0.893 (active)
same,normalized growth,"locus YCL069W, strain vba3, hits give low values",0.893 (active)
same,normalized growth,"locus YCR088W, strain abp1, hits give low values",0.965
same,normalized growth,"locus YDL005C, strain med2, hits give low values",0.885 (active)
same,normalized growth,"locus YDL040C, strain nat1, hits give low values",1.01
same,normalized growth,"locus YDR001C, strain nth1, hits give low values",1.01
same,normalized growth,"locus YDR069C, strain doa4, hits give low values",1.02
same,normalized growth,"locus YDR137W, strain rgp1, hits give low values",0.742 (active)
same,normalized growth,"locus YDR159W, strain sac3, hits give low values",0.753 (active)
same,normalized growth,"locus YDR195W, strain ref2",1.4 [resistant] (active)
same,normalized growth,"locus YDR297W, strain sur2, hits give low values",1.02
same,normalized growth,"locus YDR334W, strain swr1, hits give low values",1.01
same,normalized growth,"locus YDR335W, strain msn5, hits give low values",0.908 (active)
same,normalized growth,"locus YDR392W, strain spt3, hits give low values",0.142 (active)
same,normalized growth,"locus YEL003W, strain gim4, hits give low values",0.894 (active)
same,normalized growth,"locus YEL037C, strain rad23, hits give low values",0.999
same,normalized growth,"locus YEL061C, strain CIN8 (second series), hits give low values",0.945
same,normalized growth,"locus YER015W, strain faa2, hits give low values",1.01
same,normalized growth,"locus YER016W, strain bim1, hits give low values",0.967
same,normalized growth,"locus YER111C, strain swi4, hits give low values",0.986
same,normalized growth,"locus YER155C, strain BEM2 (second series), hits give low values",0.337 (active)
same,normalized growth,"locus YFR010W, strain ubp6, hits give low values",0.976
same,normalized growth,"locus YGL167C, strain pmr1, hits give low values",1
same,normalized growth,"locus YGL173C, strain kem1, hits give low values",0.953
same,normalized growth,"locus YGL227W, strain vid30, hits give low values",0.935
same,normalized growth,"locus YGL240W, strain doc1, hits give low values",0.927
same,normalized growth,"locus YGL253W, strain hxk2, hits give low values",0.937
same,normalized growth,"locus YHR013C, strain ard1, hits give low values",0.87
same,normalized growth,"locus YHR027C, strain rpn1, hits give low values",1.05
same,normalized growth,"locus YHR030C, strain SLT2, hits give low values",0.896
same,normalized growth,"locus YHR079C, strain IRE1, hits give low values",0.915
same,normalized growth,"locus YHR142W, strain chs7, hits give low values",0.593 (active)
same,normalized growth,"locus YJL092W, strain hpr5, hits give low values",0.931
same,normalized growth,"locus YJL095W, strain BCK1 (second series), hits give low values",0.97
same,normalized growth,"locus YJL095W, strain BCK1, hits give low values",0.956
same,normalized growth,"locus YJL115W, strain asf1, hits give low values",1.02
same,normalized growth,"locus YJL129C, strain trk1, hits give low values",0.696 (active)
same,normalized growth,"locus YJL154C, strain vps35, hits give low values",1.01
same,normalized growth,"locus YJL164C, strain tpk1, hits give low values",0.853 (active)
same,normalized growth,"locus YJL166W, strain qcr8, hits give low values",0.826 (active)
same,normalized growth,"locus YJR066W, strain TOR1, hits give low values",0.913
same,normalized growth,"locus YKL160W, strain elf1, hits give low values",0.946
same,normalized growth,"locus YKR026C, strain gcn3, hits give low values",1.01
same,normalized growth,"locus YKR091W, strain srl3, hits give low values",1.02
same,normalized growth,"locus YLL001W, strain dnm1, hits give low values",0.829 (active)
same,normalized growth,"locus YLL026W, hits give low values",0.935
same,normalized growth,"locus YLL041C, strain sdh2, hits give low values",1.07 [resistant] (active)
same,normalized growth,"locus YLR027C, strain aat2, hits give low values",0.921 (active)
same,normalized growth,"locus YLR113W, strain HOG1, hits give low values",0.882
same,normalized growth,"locus YLR221C, strain rsa3, hits give low values",0.816 (active)
same,normalized growth,"locus YLR258W, strain gsy2, hits give low values",0.963
same,normalized growth,"locus YLR262C, strain YPT6 (second series), hits give low values",0.583 (active)
same,normalized growth,"locus YLR320W, strain mms22, hits give low values",0.435 (active)
same,normalized growth,"locus YLR342W, strain FKS1, hits give low values",0.762 (active)
same,normalized growth,"locus YLR357W, strain rsc2, hits give low values",1.04
same,normalized growth,"locus YLR370C, strain arc18, hits give low values",1
same,normalized growth,"locus YLR384C, strain iki3, hits give low values",1.02
same,normalized growth,"locus YML120C, strain ndi1, hits give low values",0.805 (active)
same,normalized growth,"locus YMR058W, strain fet3, hits give low values",0.924
same,normalized growth,"locus YMR125W, strain sto1, hits give low values",0.829 (active)
same,normalized growth,"locus YMR129W, hits give low values",0.998
same,normalized growth,"locus YMR205C, strain PFK2, hits give low values",0.833 (active)
same,normalized growth,"locus YMR231W, strain pep5, hits give low values",1.02
same,normalized growth,"locus YNL071W, strain lat1, hits give low values",0.175 (active)
same,normalized growth,"locus YNL183C, strain NPR1, hits give low values",0.956
same,normalized growth,"locus YNL209W, strain ssb2, hits give low values",1.08 [resistant] (active)
same,normalized growth,"locus YNL248C, strain rpa49, hits give low values",0.899
same,normalized growth,"locus YNL322C, strain KRE1 (second series), hits give low values",1.02
same,normalized growth,"locus YNR049C, strain mso1, hits give low values",0.991
same,normalized growth,"locus YOR001W, strain rrp6, hits give low values",1.02
same,normalized growth,"locus YOR070C, strain gyp1, hits give low values",1.03
same,normalized growth,"locus YOR080W, strain dia2, hits give low values",1.01
same,normalized growth,"locus YOR083W, strain WHI5, hits give low values",0.885 (active)
same,normalized growth,"locus YOR106W, strain vam3, hits give low values",0.913
same,normalized growth,"locus YOR231W, strain MKK1, hits give low values",0.942
same,normalized growth,"locus YOR265W, strain rbl2, hits give low values",0.979
same,normalized growth,"locus YOR270C, strain vph1, hits give low values",0.669 (active)
same,normalized growth,"locus YOR290C, strain snf2, hits give low values",0.862 (active)
same,normalized growth,"locus YPL051W, strain arl3, hits give low values",1
same,normalized growth,"locus YPL078C, strain atp4, hits give low values",0.887 (active)
same,normalized growth,"locus YPL106C, strain sse1, hits give low values",1.3 [resistant] (active)
same,normalized growth,"locus YPL240C, strain hsp82, hits give low values",1.03
same,normalized growth,"locus YPL256C, strain CLN2, hits give low values",0.906
